# Screening data as filed in PubChem BioAssay.
# Chronic BCR inh: blocks chronic active B-cell receptor signaling. ABC-DLBCL IkBa-CBG/CBR reporter, luminescence ratio, 4 h. Potency, µM (series often up to 46.1 µM), most hits filed as inhibitors. 340,000 compounds, 0.05% hits. AID 493014; active = well fitted inhibition curve with a large enough effect in the signal ratio, with a control signal flat, not every such curve was filed as active; inconclusive = small, poorly fitted or top-dose-only effect, or effect the other way, or a change in a side signal; the % refers to the signal ratio
#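 Compounds up to 46 uM were incubated four hours with TMD8 cells whose green CBG68 luciferase is fused to IkappaBalpha; red CBR luminescence normalised the signal, and concentration-effect curves were fitted to fusion, red and ratio data.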
# uPA surface inh: inhibitors of cell surface uPA generation. cell surface uPA generation assay, qHTS. Potency, µM (series often up to 38.3 µM), most hits filed as inhibitors. 330,000 compounds, 0.31% hits. AID 540303; active = well fitted inhibition curve with a large enough effect; inconclusive = small, poorly fitted or top-dose-only effect; inactive = no such curve, though single readings can be large or run the other way; tested in mouse RAW 264.7 cells; note: nearly all actives have a fitted effect of over 55% in size
# Gal4-VP16 FLuc: Gal4-VP16 reporter inhibition counter-screen; Drosophila S2 Gal4-VP16 UAS-luciferase, luminescence, 20 h; Potency, µM (highest dose often 53.6 µM), actives largely listed as inhibitors; 310,000 compounds, 3.5% hits; AID 2546;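 note: Gal4-VP16 expression switched on by copper sulfate through the metallothionein promoter; nearly all actives have a fitted effect of over 50% in size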
# Mito fusion act: inhibitors of mitochondrial division or activators of mitochondrial fusion; S. cerevisiae fusion-defective mutant growth rescue, CellTiterGlo 48 h; Potency, µM (titrated, usually from 46.1 µM), most hits filed as activators; 320,000 compounds, 0.23% hits; note: nearly all actives have a fitted effect of over 45% in size
#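 Read-out: ATP-based luminescence (CellTiterGlo, 10 min ambient) reporting growth of fusion-defective ts yeast after 48 hours at 37C on glycerol/ethanol YPEG medium in the presence of compound.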
# RORg inh: blocks mouse ROR gamma transcriptional activity | Drosophila S2 Gal4-RORgamma UAS-luciferase reporter, 20 h | Potency, µM (doses to about 53.6 µM), usual class: inhibitors | P51450 | AID 2551 | 310,000 compounds, 5.4% hits; note: nearly all actives have a fitted effect of over 60% in size
# Target sequence (P51450 whole entry, looked up, the tested form may be a part): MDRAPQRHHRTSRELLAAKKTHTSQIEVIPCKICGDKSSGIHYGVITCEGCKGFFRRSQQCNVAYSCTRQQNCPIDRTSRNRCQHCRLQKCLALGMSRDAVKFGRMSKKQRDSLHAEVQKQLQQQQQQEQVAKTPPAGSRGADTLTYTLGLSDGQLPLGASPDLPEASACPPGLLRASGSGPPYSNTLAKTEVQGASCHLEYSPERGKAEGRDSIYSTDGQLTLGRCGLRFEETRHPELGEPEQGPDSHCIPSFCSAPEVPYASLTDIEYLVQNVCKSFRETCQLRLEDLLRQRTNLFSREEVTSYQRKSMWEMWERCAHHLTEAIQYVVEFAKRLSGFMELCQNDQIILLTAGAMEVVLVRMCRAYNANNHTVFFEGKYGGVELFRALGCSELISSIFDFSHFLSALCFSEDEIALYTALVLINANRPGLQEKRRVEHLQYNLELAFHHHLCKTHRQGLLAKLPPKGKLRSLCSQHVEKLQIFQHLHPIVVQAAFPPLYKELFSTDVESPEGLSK
#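 ROR gamma transcriptional activity was tracked as Gal4-UAS luciferase output in stably transfected Drosophila Schneider cells, with compound added 1 hr before 700 uM copper sulfate induction and a 20 hr ambient-temperature incubation.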
# a7 integrin act: activators of alpha7 integrin expression for muscular dystrophy | alpha7betagal myoblasts, beta-gal FDG fluorescence, 48 h | AID 624291 | Potency, µM (titrated, usually from 38.3 µM), usual class: activators | 350,000 compounds, 0.064% hits; note: nearly all actives have a fitted effect of over 60% in size
#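 Alpha7betagal+/- myoblasts (passage 13) were plated 16-24 hr, then exposed to compounds (1:260 dilution of DMSO stock) for 48 hours at 37C. After MPER lysis, β-galactosidase reporter activity was read as FDG fluorescence (ex 480/em 540) after 30 minutes.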
# A number is an active result; i = inactive; ? = inconclusive; nt = no result given; [ ] = remark or other dose. This is a sample that favours compounds with a hit; in the whole collection about 5.5% have one here. Unless noted, calls come from the whole dose curve; as a rule, active = well fitted curve in the direction sought with a large enough effect; inconclusive = small, poorly fitted or top-dose-only effect, or another doubt; inactive = no such curve, though single readings can be large; an effect the other way counts as inactive or inconclusive.
SMILES,Chronic BCR inh,uPA surface inh,Gal4-VP16 FLuc,Mito fusion act,RORg inh,a7 integrin act
CNC(=O)c1ccccc1,nt,nt,i,nt,i,nt
CCOC(=O)C1CCCN(C(=O)Cn2sc3nc(C)cc(C)c3c2=O)C1 (stereo not given),?,?,1.78µM,i,?,i
Nc1nonc1-n1nnc(C(=O)N/N=C/c2cc(Br)ccc2O)c1CNc1ccccc1,i,i,7.08µM,i,5.01µM,i
Cc1ccc(-c2cc(N)nc(-c3ccccc3)c2)cc1,i,i,i,i,i,i
CC1CC(C)CN(S(=O)(=O)c2ccc(C(=O)Nc3nnc(-c4cccs4)o3)cc2)C1 (stereo not given),i,i,0.501µM,i,0.251µM,i
COc1cccc([C@@H]2Oc3ccc(Br)cc3C[C@H]2OC(=O)N[C@H]2CCCc3ccccc32)c1,nt,nt,i,nt,i,nt
CC(=O)OCC1OC(n2cnc3c(=O)[nH]cnc32)C(OC(C)=O)C1OC(C)=O (stereo not given),nt,nt,i,nt,i,nt
O=C(NNC(=S)NC(=O)c1cccc([N+](=O)[O-])c1)c1ccc(O)cc1,?,i,13µM,i,13µM,i
CCCCC(=O)NC(c1cccs1)c1cc(Cl)c2cccnc2c1O (stereo not given),i,?,3.55µM,i,2.51µM,i
CC1(C)CC(=O)C/C(=N\NC(=S)NCc2ccccc2)C1,i,i,?,i,14.1µM,i
Cc1cccc(-n2c(N)c(-c3nc4ccccc4n3C)c3nc4ccccc4nc32)c1,i,i,5µM,i,2.8µM,i
O=c1[nH]c2ccc(NC(=S)Nc3ccccc3)cc2[nH]1,i,i,i,i,i,i
O=C(NCCN1CCCCC1)c1cc(COc2c(F)cccc2F)on1,i,i,i,i,i,i
O=C(CCCN1C(=O)/C(=C/c2ccccc2Cl)SC1=S)N1CCCC1,?,?,i,i,8.91µM,i
O=C(CSc1ccccc1)Nc1ccc(-c2nc3ccccc3[nH]2)cc1,i,i,?,i,?,i
O=C1Nc2ccccc2Oc2cc(Oc3ccccc3)ccc21,?,nt,nt,i,nt,nt
O=C(NCCc1ccccc1)C1CCC(=O)N1C1CCCC1 (stereo not given),i,i,i,i,i,10µM
Cc1cccc(Cc2cnc(NC(=O)c3ccc(C)o3)s2)c1,i,i,?,?,10µM,i
O=[N+]([O-])c1ccc(O)c(C2=NNC(c3ccccc3F)C2)c1 (stereo not given),?,i,?,i,6.3µM,i
CCOC(=O)c1sc(NC(=O)CNCc2ccccn2)c(C(=O)OCC)c1C,i,i,?,i,7.94µM,i
S=c1[nH]nc(-c2ccc(Cl)cc2Cl)n1-c1ccccc1,?,i,?,i,i[1.91 µM],?
O=C(Cc1ccccc1)NC(=S)Nc1ccc2oc(-c3ccccc3F)nc2c1,?,i,?,i,4µM,i
CCC1CCCCN1S(=O)(=O)c1ccc(C(=O)Nc2nnc(-c3cccs3)o2)cc1 (stereo not given),i,i,0.316µM,i,0.316µM,i
CCCCn1c(N)c(N(CC(C)C)C(=O)c2ccc(-c3ccc(C(C)=O)cc3)o2)c(=O)[nH]c1=O,i,i,nt,i,nt,i
CCOC(=O)/C(=C\c1cccnc1)C(=O)c1cc(C(C)=O)c(Nc2ccccc2)s1,?,i,4.47µM,i,3.55µM,i
SMILES,Chronic BCR inh,uPA surface inh,Gal4-VP16 FLuc,Mito fusion act,RORg inh,a7 integrin act
Oc1ccc(C(=S)N2CCCCCC2)cc1,i,i,i,i,i,i
CCN1CCN(C(c2cccs2)C(C)NC(=S)Nc2cc(C)ccc2C)CC1 (stereo not given),i,i,i,i,?,i
CC1(c2ccc3noc(-c4cccc(F)c4)c3c2)OCCO1,i,i,?,i,i,i
O=C(N/N=C/c1ccccc1[N+](=O)[O-])c1cnccn1,?,i,i,i,i,i
O=C(/C=C/c1ccccc1)NC(NC(=S)Nc1cccc(Cl)c1)C(Cl)(Cl)Cl (stereo not given),i,i,18µM,i,?,i
Cn1ncc(C(=O)N=S(C)(=O)c2ccccc2)c1[N+](=O)[O-] (stereo not given),?,i,i,i,i,i
COC(C(=O)N/N=C(\C)CC(=O)Nc1ccc(N(C)C)cc1)c1ccccc1 (stereo not given),i,i,i,i,13µM,i
CCCc1ncc(CN2CCCCC2C(=O)Nc2ccc(Oc3ccccc3)nc2)cn1 (stereo not given),nt,i,nt,nt,nt,i
